Measured values as given in PubChem BioAssay AID687036 (The Scripps Research Institute Molecular Screening Center, 2013).
Out of some 3,300 compounds screened, about 1,400 (42%) were called active. The set was probably picked from earlier hits. A selection follows. A number with no mark means an inactive call.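 How the source made its calls: active means mean inhibition across replicates above the hit cutoff derived for the earlier primary screen (cut at about 22% in these data); inactive means the rest.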

target: Protein arginine N-methyltransferase 1 (Homo sapiens) (UniProt Q99873); assay: human PRMT1 activity-probe blockers, retest – biochemical, fluorescence polarization, triplicate, confirmation (AID 687036); details: recombinant His-PRMT1, activity-based probe fluorescence polarization; at 2.79 µM; hits give high values
Sequence (Q99873 whole entry, looked up): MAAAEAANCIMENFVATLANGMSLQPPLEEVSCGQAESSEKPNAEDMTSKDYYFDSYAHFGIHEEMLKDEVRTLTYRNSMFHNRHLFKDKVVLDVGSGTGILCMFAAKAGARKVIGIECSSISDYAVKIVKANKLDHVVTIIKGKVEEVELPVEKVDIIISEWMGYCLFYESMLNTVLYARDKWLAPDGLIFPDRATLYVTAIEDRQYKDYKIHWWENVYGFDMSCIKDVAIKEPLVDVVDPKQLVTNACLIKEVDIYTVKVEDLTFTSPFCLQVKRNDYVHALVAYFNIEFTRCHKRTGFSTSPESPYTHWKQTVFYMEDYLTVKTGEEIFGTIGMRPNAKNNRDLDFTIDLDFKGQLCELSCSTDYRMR

Row | Compound | inhibition
1 | COc1ccc(NC(=O)c2ccc(C#CC(C)(C)O)cc2)cc1 | 3.21%
2 | Cc1ccc(-c2nn(-c3ccccc3)cc2CN(Cc2ccccc2)C(=O)CCC(=O)O)o1 | 21.8% (active)
3 | CCc1ccc(NC2Nc3cc(C)nn3S2)cc1 (stereo not given) | 6.49%
4 | O=C(O)c1ccccc1CSc1nc2ccccc2s1 | 33.2% (active)
5 | Oc1ccc2ccc3cccc[n+]3c2c1 | 155% (active)
6 | CC(=O)Nc1ccc(C(=O)Nc2nc(-c3cc(C)n(Cc4ccccc4)c3C)cs2)cc1 | 5.86%
7 | CN(C)C(=O)N=NC(=O)N(C)C | 15.4%
8 | c1ccc(CN2CCC(N=C3NN=C(c4ccc5c(c4)OCCO5)CS3)CC2)cc1 | 27.8% (active)
9 | Cc1cc2c(c(=O)n1Cc1ccco1)C(c1ccccc1)C(C#N)=C(N)O2 (stereo not given) | 6.2%
10 | CN(CCOc1ccccc1)C(=O)c1cc(-c2ccco2)nc2ccccc12 | 10.7%
11 | CC(C(=O)Nc1ccc(O)c(C(=O)O)c1)N1C(=O)/C(=C/c2cccs2)SC1=S (stereo not given) | 12%
12 | O=C(CN1CCN(c2ccc(O)cc2)CC1)NC1CCCc2ccccc21 (stereo not given) | -0.09%
13 | COc1ccc(N2C(=O)CC(Sc3n[nH]c(-c4ccc(C)cc4)n3)C2=O)cc1 (stereo not given) | 59% (active)
14 | O=C(c1ccc[nH]c1=S)N1CCN(S(=O)(=O)c2ccc(Br)cc2Cl)CC1 | 11.5%
15 | COc1ccccc1NC(=O)/C=C/C(N)=O | 55.8% (active)
16 | Cc1cccc(N2CCN(C(=O)/C=C/c3ccco3)CC2)c1C | 7.17%
17 | CN(C)C(=S)N=c1ssc(=S)n1Cc1ccco1 | 15.6%
18 | N#CC1=C(N)Oc2[nH]c(=S)[nH]c(=O)c2C12C(=O)Nc1ccccc12 (stereo not given) | 66.4% (active)
19 | CN(C)c1ccc(Nc2c3c4c(cccc4n(C)c2=O)C(=O)c2ccccc2-3)cc1 | 1.6%
20 | COc1cc(NC(=S)N2CCCC(C)C2)c(OC)cc1Cl (stereo not given) | 44.5% (active)

Row | Compound | inhibition
21 | Cc1ccc(N2C(=O)CC(Sc3ncn[nH]3)C2=O)cc1 (stereo not given) | 24.3% (active)
22 | CCOC(=O)N1C(=O)C[C@](Sc2ccc(C)cc2)(C(=O)OC)[C@H]1c1ccccc1 | 60.5% (active)
23 | O=C(NC(Cc1c[nH]c2ccccc12)C(=O)O)/C(=C/c1ccco1)NC(=O)c1ccccc1 (stereo not given) | 9.09%
24 | CC(NC(=O)CSc1nc2c(cc1C#N)CN(C)CC2)c1ccccc1 (stereo not given) | 6.37%
25 | COc1ccc(NC(=O)CSc2nc(SC)ns2)c(OC)c1 | 30.5% (active)
26 | C=CCn1c(=S)[nH]c2scc(-c3ccco3)c2c1=O | 56.8% (active)
27 | O=C(Cc1ccc(-c2ccccc2)cc1)NC(c1ccccc1)c1ccccc1 | 3.32%
28 | CO/N=C(\C(=O)N[C@@H]1C(=O)N2C(C(=O)O)=C(COC(C)=O)CS[C@H]12)c1csc(N)n1 (stereo in doubt) | 11.4%
29 | Cc1cccc(Oc2c([N+](=O)[O-])c(=O)n(C)c3ccccc23)c1 | 9.75%
30 | S=c1[nH]nc(-c2ccccc2)n1/N=C/c1c[nH]c2ccccc12 | 12.4%
31 | NC(=O)C1(N2CCCCC2)CCN(C2CC(=O)N(Cc3ccc(N4CCCC4=O)cc3)C2=O)CC1 (stereo not given) | 2.57%
32 | Cc1ccc(CNC(=O)CCS(=O)(=O)c2ccc3c(c2)CC(C)N3C(=O)C2CC2)o1 (stereo not given) | 5.73%
33 | O=C1C=CC(=O)N1c1ccc(N2CCCCC2)cc1 | 82.8% (active)
34 | Cc1cc(C)cc(C(=O)NC2C(=O)N3C(C(=O)O)=C(CSc4nnc(C)s4)CSC23)c1 (stereo not given) | 15.9%
35 | Cc1cccc(CS(=O)(=O)c2ncc(Cl)c(C(=O)Nc3ccc(F)cc3)n2)c1 | 18.9%
36 | O=C(CSc1cccc[n+]1[O-])c1ccc(-c2ccccc2)cc1 | 25.6% (active)
37 | Cc1ccc(SC(CC(=O)c2ccc(C(C)(C)C)cc2)C(=O)O)cc1 (stereo not given) | 80.3% (active)
38 | Cc1ccccc1-n1c(SCC(=O)Nc2cccc3ccccc23)nc(O)cc1=O | 2.26%
39 | CCc1ccc(-n2c(=S)sc3c(=O)n(-c4ccccc4OC)c(=S)[nH]c32)cc1 | 14.1%
40 | COc1ccc(C2CC(c3cccs3)=Nc3ccccc3S2)cc1OC (stereo not given) | 48.6% (active)

Row | Compound | inhibition
41 | O=C(CN1C(=O)S/C(=C\c2ccccc2F)C1=O)NCCCn1ccnc1 | -3.11%
42 | COc1cccc(NC(=O)CSc2nccn(-c3ccc4c(c3)OCCO4)c2=O)c1 | 26.1% (active)
43 | CCOC(=O)C(Sc1ncc(C#N)c(N)n1)C(C)C (stereo not given) | 37% (active)
44 | COc1ccc(CCN2C(=O)CC(N3CCC(C(N)=O)CC3)C2=O)cc1OC (stereo not given) | 12.1%
45 | CCOC(=O)N1CCN(C(c2cccnc2)c2ccc3cccnc3c2O)CC1 (stereo not given) | 82.2% (active)
46 | FC(F)(F)c1nc2ccccc2nc1N/N=C/c1ccc(Cl)cc1 | -0.64%
47 | CCC(c1nnnn1Cc1ccco1)N(Cc1cc2cc(OC)ccc2[nH]c1=O)C1CCCCC1 (stereo not given) | 18%
48 | COc1ccnc(NC(=S)N2CCN(c3ncc(C(F)(F)F)cc3Cl)CC2)c1 | 4.89%
49 | Cc1cc(=O)[nH]c(=S)[nH]1 | -4.44%
50 | Cc1cccc2cc3c(N)c(C(=O)N4CCCc5ccccc54)sc3nc12 | -2.12%
51 | COc1cccc2c1C(=O)c1c(O)c3c(c(O)c1C2=O)CC(O)(C(C)=NNC(=O)c1ccc(Cl)c(Cl)c1)CC3OC1CC(N)C(O)C(C)O1 (stereo not given) | 159% (active)
52 | Cc1nc2ccc(S(=O)(=O)NCC(=O)O)cc2s1 | 22.9% (active)
53 | Cc1cccc(NC(=O)c2sc3nc(N4CCOCC4)c4c(c3c2N)CCCC4)c1 | 10.1%
54 | Cc1c(NC(=O)/C=C/C(=O)O)cccc1[N+](=O)[O-] | 4.54%
55 | COc1cccc(NC(=O)COC(=O)/C=C/c2ccco2)c1 | 10.2%
56 | COC(=O)c1ccccc1SC1CC(=O)N(c2cccc(C)c2)C1=O (stereo not given) | 23.1% (active)
57 | S=c1ccc2ccccc2[nH]1 | 10.8%
58 | COc1ccc(N/N=C2/CCCCC2=O)cc1 | 0.52%
59 | O=S(=O)(c1ccc(Sc2nnc3ccccn23)nc1)N1CCOCC1 | -3.1%
60 | CCN(CC)S(=O)(=O)c1cccc(-c2n[nH]c(=S)n2/N=C/c2ccc(C(=O)OC)cc2)c1 | 65.6% (active)
